Gli-Sufu antag: blocks Gli-Sufu signaling in a luciferase reporter. Sufu-KO-LIGHT fibroblasts, Gli luciferase reporter luminescence. inhibition, % at 5 µM. hit rate 0.74% among 340,000;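 active = inhibition above about 55%, limit read from the data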
MPTP inh: blocks calcium-induced mitochondrial swelling; isolated mouse mitochondria, Ca2+ swelling absorbance, 30 min; inhibition, % at 10 µM; hit rate 1.4% among 360,000;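 active = inhibition of 50% or more, scaled per plate between neutral and stimulator controls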
NR3A LBD binder: modulates the human NR3A ligand-binding domain. NR3A LBD differential scanning fluorimetry, Tm shift; 0% = protein alone, 100% = glycine-bound protein. Tm shift relative to glycine control, % at 25 µM. hit rate 2.5% among 340,000. AID 1259313;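 active = melting temperature shift of at least 10% of the positive control shift, at one fixed dose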
Beta cell apopt: beta cell apoptosis inhibition | INS-1E cytokine-induced death, ATP luminescence, 48 h; percent of positive-control rescue, neutral wells zero | protection from apoptosis, % (no concentration beside the values) | hit rate 0.8% among 300,000;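 active = Every replicate reaches about 75%, or at least half do and their mean reaches it too, limit read from the data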;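 also: higher means more ATP so stronger rescue from cytokine killing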
Mdm2 MdmX PPI: inhibitors of human Mdm2/MdmX interaction. O15151+Q00987. SaOS-2 split-luciferase Mdm2/MdmX complementation, luminescence. inhibition, % at 8 µM. hit rate 3% among 330,000;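 active = inhibition of at least 50% at 8 µM in the primary screen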
Target sequence (O15151 whole entry, looked up): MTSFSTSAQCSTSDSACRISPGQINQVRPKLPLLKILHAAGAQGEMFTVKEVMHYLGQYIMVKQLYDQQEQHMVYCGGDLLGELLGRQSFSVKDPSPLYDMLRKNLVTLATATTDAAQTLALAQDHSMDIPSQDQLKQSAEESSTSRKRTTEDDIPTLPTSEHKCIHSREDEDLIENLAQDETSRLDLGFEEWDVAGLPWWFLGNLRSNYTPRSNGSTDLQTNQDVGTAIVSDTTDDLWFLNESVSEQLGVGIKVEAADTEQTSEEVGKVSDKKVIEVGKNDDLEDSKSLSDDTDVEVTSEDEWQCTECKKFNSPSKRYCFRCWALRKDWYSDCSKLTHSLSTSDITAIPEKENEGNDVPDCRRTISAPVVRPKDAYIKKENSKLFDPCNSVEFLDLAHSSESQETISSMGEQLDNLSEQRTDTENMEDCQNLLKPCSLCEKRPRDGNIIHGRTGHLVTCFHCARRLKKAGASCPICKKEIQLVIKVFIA
Target sequence (Q00987 whole entry, looked up): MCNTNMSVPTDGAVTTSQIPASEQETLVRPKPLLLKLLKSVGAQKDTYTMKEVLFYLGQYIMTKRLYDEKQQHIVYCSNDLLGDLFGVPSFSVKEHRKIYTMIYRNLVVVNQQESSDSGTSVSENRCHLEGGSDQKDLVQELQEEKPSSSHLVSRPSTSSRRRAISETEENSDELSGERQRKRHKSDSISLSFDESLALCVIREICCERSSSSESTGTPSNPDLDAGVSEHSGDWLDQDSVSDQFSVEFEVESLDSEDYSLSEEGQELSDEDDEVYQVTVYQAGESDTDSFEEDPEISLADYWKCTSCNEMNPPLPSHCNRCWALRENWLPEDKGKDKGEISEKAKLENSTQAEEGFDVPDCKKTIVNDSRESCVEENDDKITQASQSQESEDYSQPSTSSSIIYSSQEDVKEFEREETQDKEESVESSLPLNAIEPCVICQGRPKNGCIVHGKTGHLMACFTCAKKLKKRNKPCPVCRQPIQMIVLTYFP
CSC inhib: cancer stem cell inhibition. inhibition, % at 7.5 µM. AID 2717. cancer stem cell-like cells viability, luminescence. hit rate 1.1% among 300,000; in the data active = inhibition above about 75%; tested in HMLE shEcad cells
Each line names hits and unclear results; the compound was inactive in the other large screens. In the library only some 6.6% were active in any assay of this set; here they are far more common.

O=C(NCCCN1CCOCC1)c1ccc2nc(Cc3cccc(Cl)c3)oc2c1	none
Cc1ccc2oc3ccccc3c(=O)c2c1	none (no result: Beta cell apopt, Mdm2 MdmX PPI, CSC inhib)
Cc1cccc(OCC(=O)N/N=C/c2cn[nH]c2-c2ccc(Cl)c(Cl)c2)c1	NR3A LBD binder 27
CSc1ccccc1C(=O)Nc1nc2ccccc2[nH]1	none
O=C(CN(c1cccc(Cl)c1)S(=O)(=O)c1ccc(Cl)cc1)N1CCc2ccccc2C1	NR3A LBD binder 11
CCOc1cccc(OCCOCCNC(C)(C)C)c1	NR3A LBD binder 16
CC(C)CCNC(=S)Nc1ccccc1F	NR3A LBD binder 13.7
CC1CCCCC1NC(=O)c1nn(C)c2c1CS(=O)(=O)c1ccccc1-2 (stereo unspecified)	none
COc1ccc(NC(=S)NC(=O)/C=C/c2ccco2)cc1	none
O=C(Nc1ccc(N=Nc2ccccc2)cc1)c1ccccc1Cl	NR3A LBD binder 15
O=C1C=C(c2ccccc2)CC(c2cccs2)C1n1cnc([N+](=O)[O-])c1 (stereo unspecified)	none (no result: CSC inhib)
CC(C)NC(=S)N=Nc1c(O)[nH]c2ccc([N+](=O)[O-])cc12	NR3A LBD binder 18
CC(C)(C)n1nc2c(c1NC(=O)c1ccc([N+](=O)[O-])cc1)CS(=O)(=O)C2	none
Cc1ccc(NCCC(=O)c2cccs2)cc1	NR3A LBD binder 13
c1ccc2cc(CNCc3cccc4ccccc34)ccc2c1	none
Cc1noc(C)c1COC(=O)c1ccc(-c2nc3ccccc3s2)s1	NR3A LBD binder 21.0
COc1ccccc1NS(=O)(=O)c1ccc(O)c(C(=O)OCC(=O)c2ccc(Cl)cc2Cl)c1	none
Cc1ccc(S(=O)(=O)N(C)c2ccc(C(=O)NCc3ccccc3F)cc2)cc1	none
O=C(NC(=S)Nc1ccccn1)c1ccc([N+](=O)[O-])cc1	NR3A LBD binder 11
CCCCSc1ccc(NC(=O)c2cccnc2)cc1	Beta cell apopt 100
COc1ccc(C(=O)Cc2cc(OC)c(OC)cc2C(=O)c2ccccc2F)cc1OC	none
COc1cccc(N(CC(=O)NCC2CCCO2)C(=O)CCC(=O)Nc2nccs2)c1 (stereo unspecified)	none
CCCN(C)C1CN(Cc2cn(Cc3cccc(C(F)(F)F)c3)nn2)S(=O)(=O)C1 (stereo unspecified)	none (no result: Gli-Sufu antag, NR3A LBD binder, Beta cell apopt, Mdm2 MdmX PPI, CSC inhib)
Cc1ccccc1/C=C/c1cc[n+](C)cc1	none
COc1cccc(-c2nc(N3CCCC3)c3ccccc3n2)c1O	none
O=C(NC(Cc1ccccc1)C(=O)N1CCN(c2ccccc2O)CC1)c1ccccc1 (stereo unspecified)	none (no result: NR3A LBD binder, Beta cell apopt, CSC inhib)
COc1ccc(NC(=O)c2cc(-c3ccccc3O)n[nH]2)cc1Cl	NR3A LBD binder 26.0
CCSc1nnc(-c2sc3nnc(-c4ccccc4)c(-c4ccccc4)c3c2N)o1	CSC inhib 119.9
CC(=O)Nc1ccc(S(=O)(=O)NC2=C(N3CCN(c4ccc(F)cc4)CC3)C(=O)c3ccccc3C2=O)cc1	NR3A LBD binder 15.6, Beta cell apopt 84.7
CCCCOc1ccccc1NC(=O)c1ccco1	none
Cc1ccc(OCC(=O)Nc2ccc(S(=O)(=O)N3CCOCC3)cc2)c(C)c1	NR3A LBD binder 10.5 (no result: Beta cell apopt, CSC inhib)
CCN(C(=O)COC(=O)COc1ccc2c(c1)CCC2)c1c(N)n(Cc2ccccc2)c(=O)[nH]c1=O	none (no result: Beta cell apopt, CSC inhib)
NC(=S)N=Nc1c(O)n(Cc2ccccc2)c2ccccc12	none
CC(=O)NCCNc1nc2cc(-c3ccc(C(=O)N4CCN(C)CC4)cc3)sc2c(=O)n1C	none (no result: Gli-Sufu antag, NR3A LBD binder, Beta cell apopt, Mdm2 MdmX PPI, CSC inhib)
CCOC(=O)C(=O)NNc1ccc(C)cc1	CSC inhib 102.2
Cc1cccc(C)c1NC(=O)C1c2ccccc2OCC(=O)N1Cc1ccco1 (stereo unspecified)	none (no result: Gli-Sufu antag, NR3A LBD binder, Beta cell apopt, Mdm2 MdmX PPI, CSC inhib)
COc1cccc(NC(=O)/C=C/c2ccccc2[N+](=O)[O-])c1	NR3A LBD binder 26.8
Clc1cccc(Nc2nc(-c3ccncc3)cs2)c1	NR3A LBD binder 30.6, CSC inhib inconclusive
O=C(Nc1ccccc1-c1ccccc1)c1cccc(C(F)(F)F)c1	NR3A LBD binder 17.8
COc1ccc(CCn2c(=N)c(C(=O)NC3CCCC3)cc3c(=O)n4ccccc4nc32)cc1OC	none
Cc1cccc(N(Cc2ccccc2)C(=O)c2ccc(CS(C)(=O)=O)cc2)c1	NR3A LBD binder 14.1
Cc1ccc(C23CC4CC(CC(NC(=O)NC(C)(C)CO)(C4)C2)C3)cc1	none (no result: Beta cell apopt)
CCN1C(=O)/C(=C\c2ccc(F)cc2)N=C1SCC(=O)NCc1ccco1	none
COC(=O)c1cccc(NC(=O)CSc2nnc(-c3ccco3)o2)c1	none
c1ccc(COc2ccccc2CNC2CCCC2)cc1	none
O=C(NC(=S)Nc1ccc(N2CCCCC2)c(Cl)c1)c1ccc2c(c1)OCCO2	CSC inhib 88.6 (no result: Beta cell apopt)
Cc1ccc(S(=O)(=O)N/N=C/c2ccc(OCC(=O)Nc3ccccc3Cl)cc2)cc1	NR3A LBD binder 18
CC1CCc2nc(NC(=O)Nc3ccc4c(c3)OCO4)sc2C1 (stereo unspecified)	NR3A LBD binder 30.6
CC(Oc1ccc(Cl)cc1Cl)c1nc(-c2ccc(NC(=O)c3ccncc3)cc2)no1 (stereo unspecified)	NR3A LBD binder 22, CSC inhib 83 (no result: Beta cell apopt)
O=C1CC(c2ccc(F)cc2)CC2=C1C=Nc1ccccc1N2 (stereo unspecified)	CSC inhib 103
Cc1cc(/C=C2/C(=N)N3C(=NC2=O)SN=C3S(C)(=O)=O)c(C)n1-c1ccccc1F	none
COc1cc(C(=O)Nc2ccc(-c3nnc(-c4ccco4)o3)cc2)cc(OC)c1OC	NR3A LBD binder 30
O=C(CNc1cccc(C(F)(F)F)c1)N/N=C/c1cn(-c2ccccc2)nc1-c1ccccc1	NR3A LBD binder 34
CCCCOC(=O)c1ccc(NC(=O)Nc2ccc(OC)c(OC)c2)cc1	NR3A LBD binder 19.0 (no result: CSC inhib)
COc1ccc(C(=O)OCC(=O)c2c[nH]c3ccccc23)c(OC)c1	none
O=C1N=c2ccccc2=C1c1c(O)[nH]c2c(C(F)(F)F)cccc12	none
O=C(NC1CCCC1)c1cc(S(=O)(=O)N2CCCC2)ccc1Cl	none
Cc1ccc(S(=O)(=O)Nc2cc3c(C(=O)Nc4ccccc4)c(C)oc3c3ccccc23)cc1	NR3A LBD binder 12 (no result: Beta cell apopt)
Nc1nc2nonc2nc1N1CCCCC1	NR3A LBD binder 15
Cc1ccc(NC(=O)CN(C)C(=O)Cn2ncc(Cl)c(Cl)c2=O)cc1	CSC inhib 110 (no result: Mdm2 MdmX PPI)
Clc1ccc(Cl)c(OCCCCNCc2ccccc2)c1	none
O=C(COc1ccc(Cl)cc1Cl)N/N=C/c1ccc[nH]1	CSC inhib 79
O=C(NCC(F)(F)F)c1ccc2sc([C@@H]3O[C@H](CO)[C@H](O)[C@H](O)[C@H]3O)nc2c1	none (no result: Gli-Sufu antag, NR3A LBD binder, Beta cell apopt, Mdm2 MdmX PPI, CSC inhib)
COc1cc(/C=C2\C(=N)N3N=C(S(C)(=O)=O)SC3=NC2=O)cc(OC)c1OCCOc1ccccc1C	NR3A LBD binder 33
Cc1ccc(Nc2nc(=O)c3cc([N+](=O)[O-])ccc3s2)cc1	NR3A LBD binder 13
O=C(COC(=O)COc1ccc(Cl)cc1)Nc1ccc(F)c([N+](=O)[O-])c1	NR3A LBD binder 12
Cc1ccc(NC(=O)c2cc(-c3ccccc3)n[nH]2)cc1	NR3A LBD binder 10.3
O=[N+]([O-])c1ccc(Cl)c2cccnc12	NR3A LBD binder 12
